Source: PubChem BioAssay AID1159580 (chemical genetic matrix, 2015)
Values joined by “and” are separate entries in the source; they are usually repeats but may differ in a detail not shown here. Identical values can stand only once. About 2,000 (36%) of roughly 5,500 compounds were called active. Inconclusive results (about 18%) are left out. Some of the results follow. Unmarked numbers belong to inactive results. Rule as the data show it: active = normalized growth mostly below about 0.91 (no sharp cut-off); inconclusive = no clear call, values can overlap the other calls; inactive = mostly above about 0.92.

Assay: chemical genetic growth profiling, strain panel (AID 1159580);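 also: tested at 20 µM; growth read once vehicle control cultures reached saturation at 30 °C; 1 = growth at the plate median or of vehicle wells; lower values mean less growth of the strain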
Conditions: S. cerevisiae deletion strains, growth OD

COc1c2c(cc3occ(-c4ccc5c(c4)OCO5)c(=O)c13)OC(C)(C)C=C2
normalized growth (locus YAL013W, strain DEP1, active compounds read low): 0.989
normalized growth (locus YAL021C, strain ccr4, active compounds read low): 1
normalized growth (locus YAL026C, strain drs2, active compounds read low): 0.975
normalized growth (locus YAL030W, strain snc1, active compounds read low): 0.997
normalized growth (locus YBL061C, strain skt5, active compounds read low): 0.969
normalized growth (locus YBR009C, strain hhf1, active compounds read low): 0.966
normalized growth (locus YBR021W, strain FUR4, active compounds read low): 0.973
normalized growth (locus YBR023C, strain chs3, active compounds read low): 0.967
normalized growth (locus YBR171W, strain sec66, active compounds read low): 0.988
normalized growth (locus YBR229C, strain ROT2, active compounds read low): 0.987
normalized growth (locus YBR231C, strain swc5, active compounds read low): 0.989
normalized growth (locus YBR279W, strain paf1, active compounds read low): 1.03
normalized growth (locus YCL011C, strain gbp2, active compounds read low): 0.985
normalized growth (locus YCL016C, strain dcc1, active compounds read low): 0.994
normalized growth (locus YCL029C, strain bik1, active compounds read low): 0.961
normalized growth (locus YCL061C, strain MRC1, active compounds read low): 0.996
normalized growth (locus YCL069W, strain vba3, active compounds read low): 1
normalized growth (locus YCR088W, strain abp1, active compounds read low): 0.995
normalized growth (locus YDL005C, strain med2, active compounds read low): 1
normalized growth (locus YDL035C, strain GPR1, active compounds read low): 0.95
normalized growth (locus YDL040C, strain nat1, active compounds read low): 1.01
normalized growth (locus YDL074C, strain BRE1, active compounds read low): 0.901
normalized growth (locus YDL101C, strain DUN1, active compounds read low): 0.98
normalized growth (locus YDL185W, strain tfp1, active compounds read low): 0.943
normalized growth (locus YDL192W, strain arf1, active compounds read low): 0.918
normalized growth (locus YDR001C, strain nth1, active compounds read low): 0.994
normalized growth (locus YDR069C, strain doa4, active compounds read low): 0.991
normalized growth (locus YDR101C, strain arx1, active compounds read low): 0.925
normalized growth (locus YDR137W, strain rgp1, active compounds read low): 0.964
normalized growth (locus YDR159W, strain sac3, active compounds read low): 1.02
normalized growth (locus YDR162C, strain NBP2, active compounds read low): 0.993
normalized growth (locus YDR195W, strain ref2): 1.11
normalized growth (locus YDR297W, strain sur2, active compounds read low): 0.995
normalized growth (locus YDR318W, strain mcm21, active compounds read low): 0.962
normalized growth (locus YDR334W, strain swr1, active compounds read low): 1.01
normalized growth (locus YDR335W, strain msn5, active compounds read low): 1.02
normalized growth (locus YDR388W, active compounds read low): 0.973
normalized growth (locus YDR392W, strain spt3, active compounds read low): 0.644 (active)
normalized growth (locus YDR502C, strain sam2, active compounds read low): 0.926
normalized growth (locus YEL003W, strain gim4, active compounds read low): 1
normalized growth (locus YEL037C, strain rad23, active compounds read low): 1
normalized growth (locus YEL061C, strain CIN8 (second series), active compounds read low): 1.01
normalized growth (locus YEL061C, strain CIN8, active compounds read low): 0.992
normalized growth (locus YER015W, strain faa2, active compounds read low): 1
normalized growth (locus YER016W, strain bim1, active compounds read low): 1
normalized growth (locus YER110C, active compounds read low): 0.983
normalized growth (locus YER111C, strain swi4, active compounds read low): 1.01
normalized growth (locus YER155C, strain BEM2 (second series), active compounds read low): 0.936
normalized growth (locus YER155C, strain BEM2, active compounds read low): 0.992
normalized growth (locus YER167W, strain BCK2, active compounds read low): 0.984
normalized growth (locus YFR010W, strain ubp6, active compounds read low): 0.989
normalized growth (locus YGL078C, strain dbp3, active compounds read low): 0.929
normalized growth (locus YGL086W, strain mad1, active compounds read low): 0.889 (active)
normalized growth (locus YGL167C, strain pmr1, active compounds read low): 1
normalized growth (locus YGL173C, strain kem1, active compounds read low): 0.996
normalized growth (locus YGL227W, strain vid30, active compounds read low): 1
normalized growth (locus YGL240W, strain doc1, active compounds read low): 0.998
normalized growth (locus YGL248W, strain PDE1, active compounds read low): 0.998
normalized growth (locus YGL253W, strain hxk2, active compounds read low): 0.936
normalized growth (locus YGR078C, strain PAC10, active compounds read low): 0.982
normalized growth (locus YGR135W, strain pre9, active compounds read low): 0.98
normalized growth (locus YGR252W, strain gcn5, active compounds read low): 0.983
normalized growth (locus YHR013C, strain ard1, active compounds read low): 0.986
normalized growth (locus YHR027C, strain rpn1, active compounds read low): 0.993
normalized growth (locus YHR030C, strain SLT2, active compounds read low): 0.992 and 1.01
normalized growth (locus YHR079C, strain IRE1 (second series), active compounds read low): 0.952
normalized growth (locus YHR079C, strain IRE1, active compounds read low): 0.983
normalized growth (locus YHR094C, strain hxt1, active compounds read low): 0.977
normalized growth (locus YHR129C, strain ARP1, active compounds read low): 0.988
normalized growth (locus YHR142W, strain chs7, active compounds read low): 0.857 (active)
normalized growth (locus YHR200W, strain rpn10, active compounds read low): 0.949
normalized growth (locus YIL066C, strain RNR3, active compounds read low): 0.965
normalized growth (locus YIL073C, strain SPO22, active compounds read low): 0.941
normalized growth (locus YIL125W, strain kgd1, active compounds read low): 0.96
normalized growth (locus YIR030C, strain dcg1, active compounds read low): 0.97
normalized growth (locus YJL092W, strain hpr5, active compounds read low): 0.99
normalized growth (locus YJL095W, strain BCK1 (second series), active compounds read low): 0.997
normalized growth (locus YJL095W, strain BCK1, active compounds read low): 0.981 and 1.01
normalized growth (locus YJL115W, strain asf1, active compounds read low): 1.02
normalized growth (locus YJL129C, strain trk1, active compounds read low): 0.937
normalized growth (locus YJL134W, strain LCB3, active compounds read low): 0.992
normalized growth (locus YJL154C, strain vps35, active compounds read low): 1.02
normalized growth (locus YJL164C, strain tpk1, active compounds read low): 0.981
normalized growth (locus YJL166W, strain qcr8, active compounds read low): 0.973
normalized growth (locus YJL168C, strain set2, active compounds read low): 0.972
normalized growth (locus YJL187C, strain SWE1 (second series), active compounds read low): 0.975
normalized growth (locus YJL187C, strain SWE1, active compounds read low): 1
normalized growth (locus YJR043C, strain POL32, active compounds read low): 0.999
normalized growth (locus YJR066W, strain TOR1, active compounds read low): 0.955
normalized growth (locus YJR075W, strain HOC1, active compounds read low): 0.976
normalized growth (locus YKL009W, strain mrt4, active compounds read low): 0.885
normalized growth (locus YKL068W, active compounds read low): 0.959
normalized growth (locus YKL085W, strain MDH1 (second series), active compounds read low): 0.965
normalized growth (locus YKL085W, strain MDH1, active compounds read low): 0.965
normalized growth (locus YKL160W, strain elf1, active compounds read low): 0.965
normalized growth (locus YKL190W, strain CNB1, active compounds read low): 0.984
normalized growth (locus YKR001C, strain vps1, active compounds read low): 0.895 (active)
normalized growth (locus YKR026C, strain gcn3, active compounds read low): 0.999
normalized growth (locus YKR091W, strain srl3, active compounds read low): 1
normalized growth (locus YLL001W, strain dnm1, active compounds read low): 0.989
normalized growth (locus YLL026W, active compounds read low): 1
normalized growth (locus YLL041C, strain sdh2, active compounds read low): 0.996
normalized growth (locus YLR027C, strain aat2, active compounds read low): 0.971
normalized growth (locus YLR039C, strain RIC1, active compounds read low): 0.939
normalized growth (locus YLR058C, strain SHM2, active compounds read low): 1
normalized growth (locus YLR102C, strain apc9, active compounds read low): 0.963
normalized growth (locus YLR113W, strain HOG1, active compounds read low): 0.995
normalized growth (locus YLR221C, strain rsa3, active compounds read low): 0.948
normalized growth (locus YLR258W, strain gsy2, active compounds read low): 0.989
normalized growth (locus YLR262C, strain YPT6 (second series), active compounds read low): 0.94
normalized growth (locus YLR262C, strain YPT6, active compounds read low): 0.937
normalized growth (locus YLR268W, strain sec22, active compounds read low): 0.905
normalized growth (locus YLR320W, strain mms22, active compounds read low): 0.928
normalized growth (locus YLR330W, strain CHS5, active compounds read low): 0.981
normalized growth (locus YLR342W, strain FKS1 (second series), active compounds read low): 0.963
normalized growth (locus YLR342W, strain FKS1, active compounds read low): 0.989
normalized growth (locus YLR357W, strain rsc2, active compounds read low): 1.02
normalized growth (locus YLR370C, strain arc18, active compounds read low): 1
normalized growth (locus YLR371W, strain rom2, active compounds read low): 0.944
normalized growth (locus YLR384C, strain iki3, active compounds read low): 1.01
normalized growth (locus YLR418C, strain cdc73, active compounds read low): 0.87
normalized growth (locus YML016C, strain PPZ1, active compounds read low): 1
normalized growth (locus YML032C, strain rad52, active compounds read low): 0.999
normalized growth (locus YML120C, strain ndi1, active compounds read low): 0.987
normalized growth (locus YML124C, strain tub3, active compounds read low): 0.979
normalized growth (locus YMR058W, strain fet3, active compounds read low): 0.987
normalized growth (locus YMR078C, strain ctf18, active compounds read low): 0.986
normalized growth (locus YMR125W, strain sto1, active compounds read low): 1.01
normalized growth (locus YMR129W, active compounds read low): 1.01
normalized growth (locus YMR205C, strain PFK2, active compounds read low): 0.946
normalized growth (locus YMR223W, strain ubp8, active compounds read low): 0.97
normalized growth (locus YMR231W, strain pep5, active compounds read low): 1.01
normalized growth (locus YMR263W, strain SAP30, active compounds read low): 0.97
normalized growth (locus YMR307W, strain GAS1, active compounds read low): 1.05
normalized growth (locus YNL067W, strain RPL9B, active compounds read low): 0.986
normalized growth (locus YNL071W, strain lat1, active compounds read low): 0.89 (active)
normalized growth (locus YNL128W, strain TEP1, active compounds read low): 0.943
normalized growth (locus YNL153C, strain GIM3, active compounds read low): 0.993
normalized growth (locus YNL183C, strain NPR1, active compounds read low): 0.933
normalized growth (locus YNL209W, strain ssb2, active compounds read low): 1.02
normalized growth (locus YNL233W, strain BNI4, active compounds read low): 0.954
normalized growth (locus YNL248C, strain rpa49, active compounds read low): 0.963
normalized growth (locus YNL250W, strain rad50, active compounds read low): 0.925
normalized growth (locus YNL271C, strain bni1, active compounds read low): 0.98
normalized growth (locus YNL298W, strain CLA4, active compounds read low): 0.962
normalized growth (locus YNL307C, strain MCK1, active compounds read low): 0.952
normalized growth (locus YNL322C, strain KRE1 (second series), active compounds read low): 1.02
normalized growth (locus YNR049C, strain mso1, active compounds read low): 1
normalized growth (locus YNR052C, strain pop2, active compounds read low): 0.99
normalized growth (locus YOL012C, strain htz1): 1.17
normalized growth (locus YOL147C, strain pex11, active compounds read low): 0.949
normalized growth (locus YOR001W, strain rrp6, active compounds read low): 0.957
normalized growth (locus YOR061W, strain CKA2, active compounds read low): 0.997
normalized growth (locus YOR069W, strain VPS5, active compounds read low): 0.991
normalized growth (locus YOR070C, strain gyp1, active compounds read low): 0.992
normalized growth (locus YOR080W, strain dia2, active compounds read low): 1.02
normalized growth (locus YOR083W, strain WHI5, active compounds read low): 0.961
normalized growth (locus YOR106W, strain vam3, active compounds read low): 0.975
normalized growth (locus YOR136W, strain idh2, active compounds read low): 0.958
normalized growth (locus YOR144C, strain elg1, active compounds read low): 0.984
normalized growth (locus YOR184W, strain ser1, active compounds read low): 0.795 (active)
normalized growth (locus YOR231W, strain MKK1, active compounds read low): 1.02
normalized growth (locus YOR265W, strain rbl2, active compounds read low): 0.999
normalized growth (locus YOR270C, strain vph1, active compounds read low): 0.817
normalized growth (locus YOR290C, strain snf2, active compounds read low): 0.91
normalized growth (locus YOR316C, strain cot1, active compounds read low): 0.986
normalized growth (locus YPL051W, strain arl3, active compounds read low): 0.973
normalized growth (locus YPL055C, strain LGE1, active compounds read low): 0.926
normalized growth (locus YPL078C, strain atp4, active compounds read low): 0.952
normalized growth (locus YPL106C, strain sse1, active compounds read low): 1.02
normalized growth (locus YPL240C, strain hsp82, active compounds read low): 0.997
normalized growth (locus YPL256C, strain CLN2, active compounds read low): 0.997
normalized growth (locus YPR119W, strain clb2, active compounds read low): 0.964
normalized growth (locus YPR141C, strain kar3, active compounds read low): 0.979
normalized growth (locus YPR163C, strain tif3, active compounds read low): 0.978
normalized growth (locus YPR167C, strain met16, active compounds read low): 0.956
normalized growth (strain wtn01, active compounds read low): 0.911
